The source of these data is PubChem BioAssay.

Assay [1] can be described thus: A549 cell viability effects, profiling panel, calcein-AM fluorescence, 48 h, basal (AID 1162). Further: test concentration not given here. To be noted: higher = more signal.
The nature of assay [2]: adipocyte viability effects, profiling panel, cell-based, 3T3-L1 adipocytes, calcein-AM fluorescence, 48 h, basal (AID 1163). Further: test concentration not given here. To be noted: 3T3-L1 adipocytes viability, higher = more signal.
Assay [3] can be described thus: HepG2 cell viability effects, profiling panel, calcein-AM fluorescence, 48 h, basal (AID 1164). Further: test concentration not given here. To be noted: higher = more signal.
The nature of assay [4]: MM1S cell viability effects, profiling panel, calcein-AM fluorescence, 48 h, basal (AID 1165).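 Further: viability of MM1S multiple myeloma cells under basal unstimulated conditions; test concentration not given here.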 To be noted: higher = more signal.
The nature of assay [5]: basal RPMI8226 viability, no added stimulus, profiling panel, cell-based, calcein-AM fluorescence, 48 h, PK04 Diversity Set (AID 1166).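 Further: cells grown under basal conditions without added stimulus; test concentration not given here.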 To be noted: RPMI8226 myeloma viability, higher = more signal.
A short description of assay [6]: basal HepG2 mitochondrial membrane potential changes, profiling panel, cell-based, JC-1 fluorescence, 24 h, 100 nL compound (AID 1167). Further: test concentration not given here. To be noted: higher = more signal.
Assay [7] is described as follows: basal 3T3-L1 adipocyte mitochondrial potential changes, profiling panel, cell-based, JC-1 fluorescence, 3T3-L1 adipocytes, 24 h, 100 nL compound (AID 1168). Further: test concentration not given here. To be noted: JC-1 mitochondrial fluorescence, higher = more signal, called active from +8 up or from −8 down.
Assay [8] in a line: basal RPMI8226 mitochondrial membrane potential changes, profiling panel, cell-based, JC-1 fluorescence, 24 h, 100 nL compound (AID 1169). Further: test concentration not given here. To be noted: RPMI8226 myeloma, JC-1 mitochondrial potential fluorescence, higher = more signal.
Assay [9] is described as follows: basal MM1S mitochondrial membrane potential changes, profiling panel, cell-based, JC-1 fluorescence, 24 h, 100 nL compound (AID 1170). Further: test concentration not given here. To be noted: higher = more signal.
A short description of assay [10]: A549 lung cancer cell viability effects, profiling panel, resazurin fluorescence, 24 h, PK04 Diversity Set (AID 1171). Further: test concentration not given here. To be noted: higher = more signal, called active from +8 up or from −8 down.
A short description of assay [11]: HepG2 liver cancer cell viability effects, profiling panel, resazurin fluorescence, 24 h, PK04 Diversity Set (AID 1172). Further: test concentration not given here. To be noted: higher = more signal.
A short description of assay [12]: basal S. cerevisiae growth modulation, no modifier, primary screen, OD600, strain BY4716, 24 h, basal condition (AID 1173). To be noted: OD600, 24 h, higher = more signal, called active from +8 up or from −8 down.
A short description of assay [13]: MM1S myeloma cell viability, profiling panel, resazurin fluorescence, basal, 24 h, PK04 Diversity Set (AID 1174).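 Further: MM1S multiple myeloma cell line; test concentration not given here.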 To be noted: higher = more signal, called active from +8 up or from −8 down.
Assay [14] has as its target Dihydroorotate dehydrogenase (quinone), mitochondrial (Plasmodium falciparum (isolate 3D7)) (UniProt Q08210). Nature of the assay: PfDHODH enzyme inhibitors, primary screen, biochemical, C-terminal His tag, absorbance 600 nm (AID 1175).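 Further: recombinant parasite enzyme with a five histidine tag at its C terminus; test concentration not given here.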 To be noted: DCIP absorbance 600 nm, higher = more signal, called active from +8 up or from −8 down.
Assay [15] is described as follows: P. aeruginosa biofilm formation inhibitors, primary screen, strain PAO1, LB-PBS medium, absorbance 600 nm (AID 1176). Further: test concentration not given here. To be noted: P. aeruginosa PAO1 growth/biofilm, A600, 12 h; higher = more signal.
Assay [16] is described as follows: S. cerevisiae RM11-1a growth modifiers, primary screen, strain RM11-1a, OD600, basal, 24 h (AID 1177).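 Further: cultures grown under basal conditions with no added stressor; test concentration not given here.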 To be noted: OD600, 24 h, higher = more signal, called active from +8 up or from −8 down.
A short description of assay [17]: E. coli acrAB mutant growth effects, primary screen, E. coli filamentation inducers, strain DRC39, OD650, 24 h (AID 1178).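 Further: growth measured as culture turbidity by optical density at 650 nm; test concentration not given here.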 To be noted: higher = more signal, called active from +8 up or from −8 down.
Assay [18] is described as follows: E. coli acrAB mutant growth effects, primary screen, E. coli filamentation inducers, strain DRC39, OD650, 48 h (AID 1179).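 Further: screen aims at cell division blockers that make cells filament.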 To be noted: E. coli DRC39 delta-acrAB growth, higher = more signal, called active from +8 up or from −8 down.
The nature of assay [19]: RPMI8226 myeloma cell viability, profiling panel, resazurin fluorescence, basal, 24 h, PK04 Diversity Set (AID 1180).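 Further: RPMI8826 multiple myeloma cell line at 5000 cells per well; test concentration not given here.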 To be noted: higher = more signal.
Assay [20] addresses E3 ubiquitin-protein ligase XIAP (Homo sapiens) (UniProt P98170). Description: XIAP binders, primary screen, biophysical, small-molecule microarray, fluorescence 635 nm (AID 1181).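 Further: score merges 667 nm emission and signal to noise over triplicate slides.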 To be noted: small-molecule microarray binding, higher = more signal.

Activity calls are given as the source filed them. Unless noted, how the calls were made is not given here.

Chain of E3 ubiquitin-protein ligase XIAP (Homo sapiens) (P98170 whole entry, looked up): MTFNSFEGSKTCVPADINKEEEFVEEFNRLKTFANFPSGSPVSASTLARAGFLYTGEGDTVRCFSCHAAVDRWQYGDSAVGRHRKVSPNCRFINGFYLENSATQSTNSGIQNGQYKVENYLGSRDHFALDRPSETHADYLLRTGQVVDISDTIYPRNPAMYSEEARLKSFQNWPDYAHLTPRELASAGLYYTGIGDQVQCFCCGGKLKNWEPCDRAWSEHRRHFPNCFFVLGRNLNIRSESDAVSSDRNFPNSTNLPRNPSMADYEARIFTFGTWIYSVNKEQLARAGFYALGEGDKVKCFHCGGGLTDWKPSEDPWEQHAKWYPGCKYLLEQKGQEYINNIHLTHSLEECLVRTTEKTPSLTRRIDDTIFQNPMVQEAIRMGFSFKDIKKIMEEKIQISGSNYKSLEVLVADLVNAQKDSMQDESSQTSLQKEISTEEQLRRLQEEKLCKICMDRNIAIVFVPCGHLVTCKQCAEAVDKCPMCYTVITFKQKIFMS
Chain of Dihydroorotate dehydrogenase (quinone), mitochondrial (Plasmodium falciparum (isolate 3D7)) (Q08210 whole entry, looked up): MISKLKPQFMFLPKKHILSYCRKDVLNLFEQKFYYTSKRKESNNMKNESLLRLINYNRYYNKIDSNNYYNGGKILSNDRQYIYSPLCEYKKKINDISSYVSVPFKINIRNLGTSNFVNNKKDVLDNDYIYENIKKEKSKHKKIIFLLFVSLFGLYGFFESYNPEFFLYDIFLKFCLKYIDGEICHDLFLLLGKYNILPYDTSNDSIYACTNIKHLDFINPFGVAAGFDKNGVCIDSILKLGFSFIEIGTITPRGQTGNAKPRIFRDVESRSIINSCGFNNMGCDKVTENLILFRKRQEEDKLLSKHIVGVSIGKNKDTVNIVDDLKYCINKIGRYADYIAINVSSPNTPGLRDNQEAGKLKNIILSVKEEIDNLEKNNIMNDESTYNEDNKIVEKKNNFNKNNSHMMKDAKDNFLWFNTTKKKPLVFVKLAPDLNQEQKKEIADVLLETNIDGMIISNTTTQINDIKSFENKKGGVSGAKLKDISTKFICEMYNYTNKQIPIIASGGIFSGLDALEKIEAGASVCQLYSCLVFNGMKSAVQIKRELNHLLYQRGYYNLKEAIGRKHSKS

Regarding `COC(=O)C(CC#Cc1ccc2c(c1)[C@]1(C(=O)N2)[C@H](C(=O)Nc2nc3ccccc3s2)[C@H]2C(=O)O[C@H](c3ccccc3)[C@H](c3ccccc3)N2[C@@H]1c1ccccc1OCCO)C(=O)OC`, the z-score in assay [1] is -0.231; in [2], 0.728; in assay [3], 0.0091; in assay [4] it was -0.426; in assay [5], -2.6; in assay [6], -2.7. In addition, the z-score in assay [7] was -0.502 (inactive); in assay [8] it was -1.17; in [9], -1.63; in [10], -0.367 (inactive); in assay [11] it was 0.522; in assay [12], 0.839 (inactive). In addition, the z-score in assay [13] is -0.334 (inactive); in [15], 2.47 (inactive); in [16] it was 2.1 (inactive); in assay [17], -0.0715 (inactive); in assay [18] it was 0.037 (inactive); in [19], -1.1. Further, the composite z-score in assay [14] is -4.92 (inactive); in assay [20], 0.472.

For `CC(C)C[C@@H]1NC(=O)[C@H](C(C)C)NC(=O)[C@@]23C(=O)N[C@@H](Cc4ccccc4)C2[C@H](C)[C@@]2(C)O[C@H]2C3/C=C/CC/C=C/CNC1=O` (stereo not given in full), the z-score in assay [1] is -0.642; in assay [2], 1.39; in assay [3] it was -0.504; in assay [4] it was -0.359; in assay [5], -0.789; in assay [6], -0.0491. For the same molecule, the z-score is -0.321 (inactive) in [7]; 0.0651 in [8]; 1.72 in [9]; 0.612 (inactive) in assay [10]; 0.233 in assay [11]; -0.399 (inactive) in assay [12]. Further, the z-score is -0.0691 (inactive) in assay [13]; 0.956 (inactive) in assay [15]; 0.388 (inactive) in assay [16]; 1.04 (inactive) in [17]; 0.408 (inactive) in assay [18]; 0.628 in assay [19]. Besides, the composite z-score in assay [14] was -0.313 (inactive); in [20] it was -0.243.

As to `CC(C)[Si]1(C(C)C)O[C@@H](c2ccccc2)c2cc(-c3ccc(-c4ccc(Cl)c(Cl)c4)o3)nc(-c3ccccc3)c21`, the z-score was 0.272 in [1]; -0.277 in [2]; 0.428 in assay [3]; -2.62 in assay [4]; -3.09 in assay [5]; -1.87 in assay [6]. Further, the z-score in assay [7] is -1.06 (inactive); in assay [8] it was -0.395; in assay [9] it was -0.582; in assay [10], 0.613 (inactive); in [11], -0.0945; in [12], -1.38 (inactive). For the same molecule, the z-score in assay [13] is -0.274 (inactive); in [15], 0.574 (inactive); in assay [16], -0.282 (inactive); in [17], -0.0522 (inactive); in assay [18], -0.221 (inactive); in assay [19], -0.406. Besides, the composite z-score in assay [14] is 1.74 (inactive); in assay [20], -0.202.

With `CC(C)C[C@@H]1NC(=O)[C@@H]2C[C@H](C(=O)O)[C@H](c3cccc(OCCO)c3)N2C1=O`, the z-score in assay [1] was 0.196; in assay [2] it was 0.237; in [3] it was -0.404; in assay [4] it was 0.101; in assay [5], -0.57; in assay [6] it was 0.555. Besides, the z-score in assay [7] was -0.531 (inactive); in [8] it was 0.719; in assay [9], 0.897; in assay [10], 0.0499 (inactive); in assay [11], -0.314; in assay [12], -0.0664 (inactive). The z-score in [13] was 0.254 (inactive); in assay [15] it was -0.447 (inactive); in assay [16] it was -0.747 (inactive); in [17], 0.398 (inactive); in assay [18] it was -0.263 (inactive); in assay [19], 0.294. For the same molecule, the composite z-score is -1.16 (inactive) in [14] and -0.059 in assay [20].

As to `COCCOC(=O)N1C(=O)[C@@]2(c3cc(C#CCC(C(=O)OC)C(=O)OC)ccc31)[C@H](c1ccccc1OCCO)N1[C@H](c3ccccc3)[C@H](c3ccccc3)OC(=O)[C@H]1[C@@H]2C(=O)N1CCN(c2ncccn2)CC1`, the z-score in assay [1] is -0.0169; in assay [2], 1.16; in [3] it was 0.469; in assay [4] it was -1.59; in assay [5] it was -2.45; in assay [6], 0.8. In addition, the z-score in assay [7] is 2.27 (inactive); in assay [8], -0.78; in assay [9], -0.522; in assay [10], 0.934 (inactive); in [11], 0.326; in [12], 2.4 (inactive). In addition, the z-score in [13] was 1.04 (inactive); in assay [15], 3.18 (inactive); in assay [16], 3.19 (inactive); in assay [17], 0.862 (inactive); in assay [18], 0.519 (inactive); in [19], -0.83. Also, the composite z-score in assay [14] is -0.388 (inactive); in [20], -0.0095.

Consider `C=C[C@H](CO)NS(=O)(=O)c1ccc(Br)cc1`, for which the z-score in assay [1] was 1.52; in assay [2] it was 0.131; in assay [3], 1.34; in assay [4] it was -0.328; in assay [5], -0.451; in assay [6], 0.63. The z-score in assay [7] was 0.489 (inactive); in [8], 0.3; in [9] it was 0.525; in [10] it was 0.204 (inactive); in assay [11] it was 0.578; in assay [12], 0.0356 (inactive). The z-score in assay [13] was 0.44 (inactive); in assay [15], -0.621 (inactive); in assay [16] it was 0.34 (inactive); in [17], 0.328 (inactive); in assay [18], 0.276 (inactive); in assay [19], 0.0112. Besides, the composite z-score in assay [14] is -1.05 (inactive); in [20], -0.0559.

For the molecule `O=C1C2C=CC(C(O)c3cccc4ccccc34)N(Nc3ccccc3F)C2C(=O)N1c1ccccc1` (stereo not given), the z-score in assay [1] is -1.05; in assay [2], -1.47; in assay [3] it was -0.231; in [4] it was 0.121; in assay [5] it was -0.345; in assay [6] it was -1.86. The z-score in [7] was -0.794 (inactive); in [8], 0.355; in [9] it was -1.68; in [10], -0.232 (inactive); in [11] it was 0.0332; in assay [12], -0.103 (inactive). Moreover, the z-score in assay [13] is -0.186 (inactive); in assay [15], 1.11 (inactive); in [16], 0.0054 (inactive); in assay [17], -0.844 (inactive); in assay [18] it was -0.204 (inactive); in assay [19] it was 0.0889. For the same molecule, the composite z-score is -0.629 (inactive) in assay [14] and 0.321 in [20].

In the case of `NC(=O)N1C(=O)C2C(C1=O)C1C=C(c3ccc(CO)cc3)C2C(c2cccs2)N1Cc1cccc(OC(F)(F)F)c1` (stereo not given), the z-score is 1.56 in [1]; 0.868 in [2]; 0.0764 in assay [3]; -2.08 in assay [4]; -2.08 in assay [5]; -1.7 in [6]. For the same molecule, the z-score in assay [7] was 0.863 (inactive); in [8], -0.85; in [9], -1.67; in assay [10] it was -0.69 (inactive); in assay [11], -0.532; in [12], -4.02 (inactive). Further, the z-score in assay [13] is -0.683 (inactive); in [15], -0.79 (inactive); in assay [16], -1.87 (inactive); in assay [17], -5.27 (inactive); in assay [18], -4.66 (inactive); in assay [19] it was -0.452. Moreover, the composite z-score in assay [14] is -8.36 (active); in assay [20] it was 0.278.

Regarding `C=CCN1C(=O)[C@@]2(Cc3ccccc31)N=C(c1ccc(OCCCO)cc1)O[C@H]2c1ccccc1`, the z-score is -0.914 in assay [1]; -0.107 in [2]; -1.38 in assay [3]; -3.23 in [4]; -2.16 in assay [5]; -0.927 in assay [6]. Moreover, the z-score is 0.133 (inactive) in assay [7]; -0.942 in assay [8]; -1.29 in assay [9]; -1.99 (inactive) in assay [10]; -0.0935 in assay [11]; -2.94 (inactive) in [12]. The z-score was -2.21 (inactive) in assay [13]; 0.122 (inactive) in [15]; 1.4 (inactive) in [16]; 1.27 (inactive) in [17]; 0.775 (inactive) in assay [18]; -2.81 in [19]. Also, the composite z-score in [14] was 0.161 (inactive); in assay [20] it was -0.0009.
